Structures are written as SMILES. This is part of a sample that, as a whole, favours compounds with a hit. Of some 83,000 tested, about 20% had one in any assay.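 48-hour exposure, single concentration, 96-well plates; percent growth endpoint where 0 means no net growth. Active: below 10.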 Active and inactive are the calls of the source.

In the assay the test system is HL-60(TB) leukemia. Nature of the assay: NCI-60 one-dose screen, 48 h (100 = growth as untreated, 0 = no growth, -100 = all killed). The note with it: 10 µM unless noted.
Consider `C=CCC(O)C=C` (stereo not given), for which the growth was 101% (inactive).

Regarding `O=C1Nc2ccccc2C12CC(c1ccccc1)=NN2` (stereo not given), the growth was -8.55% (active). With `C=C(C)[C@@H]1CC[C@]2(COC(C)=O)CC[C@]3(C)[C@H](CC[C@@H]4[C@@]5(C)CCCN(C(C)=O)C(C)(C)[C@@H]5CC[C@]43C)[C@@H]12` the figure was -29.2% (active); with `Cc1nn(-c2nc(-c3cc4ccccc4oc3=O)cs2)c(C)c1N=Nc1ccccc1`, 101% (inactive); with `COc1cc(/C=C2\Oc3cc(OCC(=O)c4ccccc4)ccc3C2=O)cc(OC)c1OC`, 118% (inactive).

Regarding `CCCCCCCCCCCCCCCCCCOc1ccccc1CC(=O)NCC[N+]1(C)CCOCC1`, the growth was -10.6% (active).

As to `CCOC(=O)c1c(NS(=O)(=O)c2ccc(C)cc2)sc2c1CCC1(C2)OCCO1`, the growth was 88.5% (inactive).

With `Cc1cc(N2CCSCC2)nc(NC2CCCC(Nc3ccnc4cc(Cl)ccc34)C2)n1` (stereo not given), the growth was -68.7% (active). `COc1ccc(-c2nnc(COc3ccc(Cl)cc3Cl)o2)cc1OC`: the growth is 89.3% (inactive). As to `CCn1c(=O)c2c(=O)c3c4c(oc3oc2c2ccccc21)C(=O)c1ccccc1C4=O`, the growth is -18.8% (active). On to `COc1ccc(/C(=N\N)C(=O)c2ccccc2)cc1` (tested in a mixture with another compound), for which the growth is 77.8% (inactive). With `Clc1ccc2c(c1)-c1ccccc1C1=NCCN12` the figure was 38.1% (inactive); with `CCOC(=O)c1ccc(Nc2ncnc3ccc(NC(=O)c4ccccc4)cc23)cc1`, 69.9% (inactive). Consider `O=S(=O)(NCCNc1nccc(-c2c(-c3ccc(F)c(O)c3)nc3occn23)n1)c1ccccc1`, for which the growth is 63.6% (inactive). Turning to `N#Cc1c(N)n(C2OC(CO)C(O)C2O)c2ncnc(N)c12` (stereo not given), the growth is -67.1% (active). `COc1cc(NS(C)(=O)=O)ccc1Nc1c2ccc([N+](=O)[O-])cc2nc2c(C)cccc12`: the growth is -26.6% (active). `COc1cc2c(c(OC)c1OC)C(=O)CC(c1cccc(C(=O)Nc3cccc(Br)c3)c1)O2` (stereo not given): the growth is 91.8% (inactive). Consider `CN1CCN(Cc2ccc(NC(=O)c3[nH]ncc3Nc3ccnc4ccnn34)cc2)CC1`, for which the growth is 45.5% (inactive).

In the case of `O=C(O)c1cn(C2CC2)c2cc(N3CCN(C(=O)Nc4nc(-c5ccccc5)cs4)CC3)c(F)cc2c1=O`, the growth was 3.14% (active). Regarding `COc1ccc(Nc2cnc3cc(NS(=O)(=O)c4ccc(C)cc4)ccc3n2)cc1`, the growth is 70% (inactive). On to `Nc1nc(N)c2c(n1)NC(c1cccc(Nc3ccnc4cc(C(F)(F)F)ccc34)c1)CC(c1ccc(F)cc1)=N2` (stereo not given), for which the growth was 17.8% (inactive). With `CCCN1CN2C(=O)N3CN(CCC)CN4C(=S)N(C1)C2C34` (stereo not given) the figure was 95% (inactive). Under `CC1SC(N)=NC1=O` (stereo not given) stands 104% (inactive). For `COc1ccc(/C(=C\c2ccccc2)C(=O)O)cc1OC`, the growth was 112% (inactive). Under `O=C1/C=C/[C@@H](O)[C@@H]2C[C@@H](O)C[C@H]2/C=C/CCC[C@@H](O)CCO1` stands 123% (inactive); under `Fc1ccc(/C=C/c2cc(/C=C/c3ccc(F)cc3)n(-c3cc(F)cc(F)c3)n2)cc1`, 78.9% (inactive); under `CCOc1ccc(Br)cc1/C=N\N=C\c1cc(Br)ccc1OCC`, 73.2% (inactive).

Turning to `COc1ccc2c(c1)oc1c(C)c3c(c(C)c12)C(=O)N(CCN1CCOCC1)C3=O`, the growth was 87.6% (inactive).

For the compound `Clc1ccc2nc(-c3ccc(-c4ccc(/C=N/NC5=NCCN5)cc4)s3)cn2c1`, the growth was 98.1% (inactive). For the compound `C=C1CC[C@@H]2[C@](C)(COC(C)=O)[C@H](OC(C)=O)CC[C@@]2(C)[C@@H]1CC(Nc1ccc(S(=O)(=O)Nc2ncccn2)cc1)C1=CCOC1=O` (stereo not given in full), the growth was -17.2% (active). Under `O=C(Nc1cccc(-n2cc(-c3ccncc3)c(-c3ccc(O)c(Cl)c3)n2)c1)Nc1ccc(Cl)c(C(F)(F)F)c1` stands -2.7% (active); under `COc1cc(-c2csc(NC(=O)Nc3cc(Cl)cc(Cl)c3)n2)cc(OC)c1OC`, 34.9% (inactive). Regarding `COc1ccc(/C=C/C(C)=N/OCC(=O)O)cc1`, the growth was 89.1% (inactive). With `C#C[C@]1(O)CC[C@H]2[C@@H]3CC=C4c5nc(Nc6ccccn6)sc5CC[C@]4(C)[C@H]3CC[C@@]21C`, the growth is 10.6% (inactive). Regarding `Cc1ccc(S(=O)(=O)NN/C(N)=N\S(=O)(=O)c2cc(C)c(Cl)cc2SCc2ccccc2)cc1`, the growth was 83.6% (inactive). Turning to `COc1ccc(SC2c3ccc(C)cc3Oc3nc(N)c(C#N)c(N)c32)cc1` (stereo not given), the growth is -53.4% (active).

Turning to `CN1CCc2c(sc3nc4n(-c5ccc(Cl)cc5)cnn4c(=O)c23)C1`, the growth was 105% (inactive). Turning to `Nc1cc(-c2ccc(Cl)cc2)nn1-c1nc(-c2ccc(Br)cc2)cs1`, the growth is 96.3% (inactive).

`CN(C)c1ccc(/C=N/N=C(N)N)cc1`: the growth was 59.2% (inactive).

With `CCN(CC)CCNC(=O)n1cc(-c2ccncc2)c(-c2ccc(Cl)c(OC)c2)n1`, the growth was 95.9% (inactive).

Values taken from PubChem BioAssay (NCI).
